# Results: the OligoGym collection
# Biological target: ZBTB9
# Experiment: pooled miR-30 sensor sort-seq; sequence = guide strand
# Details: shRNA
# Further: reference of the scale not given here.
row,Sequence,sensor-assay potency score (higher = more potent)
1,TTTAAGTAACTGCAAGTCCCAC,-0.539
2,TAAAACATTTACCACTGTCTTT,-1.1
3,TCGGCTTCAATGACACTCGGTA,-0.397
4,TAAATAATTGAAAATCTGGTTT,-0.887
5,TAACACTGCTTTATGAGCCCTA,-0.401
6,TTGAGTTTCCACATCTGCCAGG,-0.504
7,TTAATGTAGAAGATTTTGGGGG,-0.261
8,TTTCTGAGCACTGATCTACTAC,-0.637
9,TTTTGCTCTAACTCTTCTCTCA,-0.273
10,TAATTCTCTAAGAATTTCTGAG,-0.361
11,TGAGCACTGATCTACTACCTGC,-0.24
12,TTAAGCTGTAAATCAAATGTAT,-0.457

# Biological target: ZC3H13
# Experiment: as above
# Details: shRNA
row,Sequence,sensor-assay potency score (higher = more potent)
1,TAGACTTTCTTAGAGAAGGTGA,0.611
2,TTGATCTAACCACTTCTGGTGA,-0.291
3,TTGAGGTCGTACAACTTGGCTC,-0.282
4,TTGTTCTTCATTCTTTCTCTAA,-0.618
5,TTCTCGGATCTCTTCTCGCTTT,-0.478
6,TTCATTTCTATAGCGCTTCTTT,-0.352
7,TTGAACTCTCTTTCCTTTCTGG,0.745
8,TTGGATTCCTATCTTCTCGGAT,0.12
9,TTTTGATCTAACCACTTCTGGT,-0.785
10,TATTCCAACATCATCCTCTTTC,0.216
11,TATAATTGCTGCTATAACCTTT,-0.316
12,TTTCAGGATAGCTACTTCGAGT,-1.23

# Biological target: ZDHHC14
# Experiment: as above
# Details: shRNA
row,Sequence,sensor-assay potency score (higher = more potent)
1,TAGTAGCATAACACATAAGTGC,-0.719
2,TTTGTTGTCTGGTTGGAGCTGA,0.539
3,TTTGCGATATCTATTTGCCTTT,-0.604
4,TTGGAGCTGATCAAGTAGGTGT,0.206
5,TTGGTCGCACATGTCACTCTGT,0.506
6,TTGCAGTCTGGCCACAAGCGTC,-1.44
7,TTACAGAAGAACTTGTTTCTTC,0.472
8,TTGATGATGACTTCTTTGGTTC,-0.541
9,TTACCTCTTTTATTTGACCAGG,-0.803
10,TTAGGAATCCTGTTTGCTGTGA,0.039

# Biological target: ZDHHC20
# Experiment: as above
# Details: shRNA
row,Sequence,sensor-assay potency score (higher = more potent)
1,TTGTTGTCTTTCTTGGCTGAAT,-1.21
2,TTCTTCAGCTCCATTCTCCAGC,-0.419
3,TTTCTTGTTGTCTTTCTTGGCT,-0.0932
4,TTTTGCACGTGTATCTGTCAGT,-0.551
5,TAAAGTACTCTAAAACTGTTGC,0.215
